Experimental data as given in article PMC13423814.

Target: CHTOP (UniProt Q9Y3Y2)
Details: DSSO, in cells

Chain of CHTOP (Q9Y3Y2 whole entry): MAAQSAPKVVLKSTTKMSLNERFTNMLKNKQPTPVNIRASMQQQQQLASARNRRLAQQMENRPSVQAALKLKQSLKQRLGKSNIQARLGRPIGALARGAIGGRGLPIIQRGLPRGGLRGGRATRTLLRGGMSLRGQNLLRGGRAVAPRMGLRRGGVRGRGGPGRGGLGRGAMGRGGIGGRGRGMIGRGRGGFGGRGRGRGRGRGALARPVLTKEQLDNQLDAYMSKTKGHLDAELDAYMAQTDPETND
Chain of DDX39B, Q13838 (Q13838 whole entry): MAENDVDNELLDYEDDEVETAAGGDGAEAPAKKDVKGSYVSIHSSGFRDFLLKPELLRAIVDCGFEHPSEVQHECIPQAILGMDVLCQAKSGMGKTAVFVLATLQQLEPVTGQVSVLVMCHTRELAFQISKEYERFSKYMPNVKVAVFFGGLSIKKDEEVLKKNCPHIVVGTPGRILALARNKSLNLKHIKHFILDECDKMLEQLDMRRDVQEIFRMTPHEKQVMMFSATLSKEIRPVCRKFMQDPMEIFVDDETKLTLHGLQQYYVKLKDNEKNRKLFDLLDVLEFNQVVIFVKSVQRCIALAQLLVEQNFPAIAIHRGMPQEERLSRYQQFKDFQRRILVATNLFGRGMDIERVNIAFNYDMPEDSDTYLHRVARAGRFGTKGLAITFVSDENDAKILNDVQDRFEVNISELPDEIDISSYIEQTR
Chain of DDX39A, O00148 (O00148 whole entry): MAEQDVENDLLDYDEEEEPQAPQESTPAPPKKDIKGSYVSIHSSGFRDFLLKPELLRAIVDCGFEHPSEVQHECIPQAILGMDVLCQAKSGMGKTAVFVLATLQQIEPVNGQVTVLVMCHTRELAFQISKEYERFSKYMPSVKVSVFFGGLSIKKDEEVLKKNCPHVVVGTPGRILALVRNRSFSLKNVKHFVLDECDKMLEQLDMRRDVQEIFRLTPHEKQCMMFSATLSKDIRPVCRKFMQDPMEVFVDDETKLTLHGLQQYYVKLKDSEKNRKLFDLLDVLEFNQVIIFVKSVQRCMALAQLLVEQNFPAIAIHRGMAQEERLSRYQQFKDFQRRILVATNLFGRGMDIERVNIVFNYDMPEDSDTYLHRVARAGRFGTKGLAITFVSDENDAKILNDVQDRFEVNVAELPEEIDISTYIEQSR
Chain of EIF4A3, P38919 (P38919 whole entry): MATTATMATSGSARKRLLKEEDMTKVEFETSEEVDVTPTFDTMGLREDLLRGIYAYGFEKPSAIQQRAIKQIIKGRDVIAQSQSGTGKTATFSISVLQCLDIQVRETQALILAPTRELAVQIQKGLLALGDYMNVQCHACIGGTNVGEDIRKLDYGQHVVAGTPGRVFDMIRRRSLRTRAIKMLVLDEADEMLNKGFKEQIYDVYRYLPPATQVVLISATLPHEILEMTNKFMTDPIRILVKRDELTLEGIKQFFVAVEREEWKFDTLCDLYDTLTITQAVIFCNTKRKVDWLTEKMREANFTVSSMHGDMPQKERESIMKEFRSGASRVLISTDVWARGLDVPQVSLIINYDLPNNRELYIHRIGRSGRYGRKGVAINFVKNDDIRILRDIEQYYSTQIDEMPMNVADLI

Substance | cross-linked residues
DDX39A, O00148 | K187 - S225
DDX39B, Q13838 | K188 - K226
EIF4A3, P38919 | K152 - K81
